Screening results (PubChem)
The list is not random: actives were taken first. Their share in the collection is about 21%.
Shiga inhibitor – blocks Shiga toxin action in Vero cells; inhibition, % at 38.7 µM; Vero cells, Shiga toxin protein synthesis inhibition reporter; 9.2% of 290,000 active; AID 2315; in the data active means inhibition mostly above about 28%, no sharp cut-off; inactive means mostly below about 43%
Pf growth 96h – P. falciparum growth inhibition at 96 hours; P. falciparum luciferase reporter growth, 96 h; Potency, µM (doses to about 28.7 µM), hits mostly inhibitors; 6.9% of 320,000 active; AID 504834
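Cell-based qHTS: luciferase-tagged P. falciparum in erythrocytes (2% hematocrit, 0.05% parasitemia final) incubated with compounds for 96 hours, 37 C, 5% CO2; luciferase detection reagent then added and luminescence measured.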
CHX counter – counter-screen hit for Shiga toxin inhibitors, cycloheximide. AID 2314. cell reporter, cycloheximide protein synthesis inhibition counterscreen. 12% of 300,000 active. max response, %; in the data active means max response mostly above about 13%, no sharp cut-off; inactive means mostly below about 14%; further: read at 38.3 µM for the half of the compounds with a filed dose
Pf growth 48h – inhibits P. falciparum growth in the first generation, 48 h | Potency, µM (doses to about 28.7 µM), most hits filed as inhibitors | AID 504832 | P. falciparum luciferase growth in erythrocytes, 48 h | 5.9% of 310,000 active
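A one-generation exposure of luciferase-tagged malaria parasites in RPMI 1640/Albumax erythrocyte culture, 37 C and 5% CO2. Inhibition is inferred from decreased luminescence after adding detection reagent.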
HCMV antiviral – blocks human cytomegalovirus replication; 4.5% of 410,000 active; HFF cells, HCMV-luciferase reporter, 72 h; active compounds read low; activity change, negative = inhibition, % at 57.5 µM; in the data active means activity change below about -60%; inconclusive means no clear call, values can overlap the other calls; inactive means above about -39%
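Cell-based, HFFs, 1000 cells/well, 16 h 37C; cpds in DMSO + HCMV-luc, MOI 1 PFU/cell; 72 h 37C; OneGlo luminescence after 5 min RT; norm. to buffer vs Salinomycin 10uM.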
HCV inhibitor – blocks hepatitis C virus; Huh7.5.1 HCVcc-Cre infection, luciferase reporter, 44 h; Potency, µM (highest dose often 41.8 µM), usual class: inhibitors; 3.4% of 340,000 active; AID 651820
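Compounds are dispensed onto cells plated 4 h earlier at 1,000 per well, with HCVcc-Cre virus (about 0.5 moi) added next. Following 44 h of culture, luminescent signal is measured for 15 sec after 15 min with substrate at room temperature.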
Numbers stand for hits; 0 = inactive; ? = inconclusive; - = no result shown; [ ] = dose if it differs, or a comment. Unless noted, the call rests on the fitted dose curve; in most records, active means well fitted inhibition curve with a large enough effect; inconclusive means small, poorly fitted or top-dose-only effect, or another doubt; inactive means no such curve, though single readings can be large or run the other way.

SMILES	Shiga inhibitor	Pf growth 96h	CHX counter	Pf growth 48h	HCMV antiviral	HCV inhibitor
CSc1ncccc1C(=O)N1CCCC(C(=O)c2cc(F)ccc2F)C1 (stereo unspecified)	0	9.3µM	0	0	0	0
CN(C)c1cc[n+](CC(=O)N2c3ccccc3Sc3ccccc32)cc1	0	0	0	?	-84	0
Cc1ccc(C(C(=O)NC(C)(C)C)N(Cc2cccnc2)C(=O)C(=O)NC2CCCCC2)o1 (stereo unspecified)	0	0	0	?	0	0
COc1ccc(/C=N/NC(=O)c2nn(-c3ccc(C)c(C)c3)c(=O)c3ccccc23)cc1	0	?	0	13.1µM	0	0
CC(C)(C)NC(=O)N1CCCN(c2ccc(C(F)(F)F)cn2)CC1	0	0	0	0	0	?
c1ccc(-c2ccc(C3=Nn4c(Cn5nnc6ccccc65)nnc4SC3)cc2)cc1	0	9.3µM	0	?	0	0
COc1ccc(C)cc1S(=O)(=O)NCC(c1ccc2c(c1)OCO2)N1CCOCC1 (stereo unspecified)	-	0	-	0	0	0[8.37 µM]
COc1cc(C(=O)Nc2ccc(NC(=O)c3ccco3)nc2)cc(OC)c1OC	0	-	0	?	0	0
Cc1cccc2cc(C(c3nnnn3C(C)(C)C)N(Cc3ccco3)CC3CCCO3)c(=O)[nH]c12 (stereo unspecified)	0	?	0	12µM	0	0
COCCCn1c(=O)c2sccc2n2c(CCCC(=O)Nc3ccc(F)c(F)c3)nnc12	-	-	-	-	0	-
S=C(c1nc2ccccc2[nH]1)N1CCOCC1	0	0	0	0	0	0
CN1OC(C)(CC(=O)NCc2nccs2)N=C1c1cccc(Br)c1 (stereo unspecified)	-	-	-	-	0	-
Cc1ccccc1-c1cc(C(=O)N2CCCC2)c2ccccc2n1	0	0	0	0	0	0
N#C/C(=C\c1ccccc1OCc1ccc(C(=O)O)cc1)C(=O)Nc1ccc(O)cc1	0	0	0	0	0	0
Cc1ccc2nc(C(C)(C)C)c(Cc3ccsc3)n2c1	-	-	-	-	0	-
COc1cc(C(=O)ON=C2C=C(C)C(=O)C(C)=C2)cc(OC)c1OC	0	0	0	0	-62.1	0
CCC(C)NCCOCCOc1ccccc1-c1ccccc1 (stereo unspecified)	0	?	0	?	0	12.6µM
CC1CCN(Cc2nc(-c3ccccc3)no2)CC1	0	0	23	0	0	0
COc1ccc(OC)c(S(=O)(=O)N2CCN(Cc3nc4ccc(C)cc4o3)CC2)c1	-	-	-	-	0	-
C#CCOCCOCCOCCNc1nc(N2CCN(C(=O)CCCCCCCCCCNC(=O)[C@@H](CCC(=O)O)n3cc(CCCCCN)nn3)CC2)nc(N2CCN(C(=O)CCCCCCCCCCNC(=O)[C@H](CCCCN)n3cc(C[C@@H](C)CC)nn3)CC2)n1	-	?	-	5.9µM	-	0
C(=N\Nc1ncnc2sc3c(c12)CCC3)/c1cccs1	0	?	0	0	-102.5	-
COC(=O)c1ccc(C2OCC(C)(C)CO2)cc1	150	?	49	0	0	0
COc1ccc(-c2cc(C(=O)Nc3c(C)n(C)n(-c4ccccc4)c3=O)c3ccccc3n2)cc1OC	0	0	0	?	0	0
Cc1cc[n+](-c2[nH]c(=O)sc2/C=N/NC([S-])=Nc2ccccc2)cc1	0	0	0	0	-61	?
COCCn1c(SCC(=O)Nc2cccc(C)c2)nnc1C(C)C	0	0.17µM	0	0	0	0
SMILES	Shiga inhibitor	Pf growth 96h	CHX counter	Pf growth 48h	HCMV antiviral	HCV inhibitor
Cc1cc(C(=O)NNC(=O)COc2ccccc2Cl)n[nH]1	0	?	0	0	0	0
Fc1ccccc1-c1noc2nc(Oc3cccc(N4CCOCC4)c3)ccc12	-	-	-	-	0	-
CCOCCCNC(=O)C1CC(=O)N(C2CCCC2)C1 (stereo unspecified)	0	11.7µM	0	0	0	0
COc1ccc(C)cc1NC(=O)C1CCN(S(=O)(=O)Cc2ccccc2)CC1	-	-	-	-	0	-
CCNS(=O)(=O)c1ccc(NC(=O)Nc2ccc3c(c2)OCO3)cc1	0	0	30	0	0	0
O=S(=O)(Nc1cc(S(=O)(=O)N2CCOCC2)ccc1NCC1CCCO1)c1ccccc1 (stereo unspecified)	-	0	-	0	0	0
Cc1ccc(C(=O)NCC(=O)OC(C)C(=O)Nc2ccc(N(C)C)cc2)s1 (stereo unspecified)	0	0	0	0	0	0
COc1ccc(C2C(=O)N(CCc3ccccc3)CC(=O)N2C2CCCCC2)cc1 (stereo unspecified)	0	5.2µM	0	-	?	0
CCOc1cccc(C2c3c(oc4cc(C)c(C)cc4c3=O)C(=O)N2c2nc(C)c(C)s2)c1 (stereo unspecified)	-	-	-	-	0	-
CC1=CC(=C2C(=O)c3ccccc3C2=O)C=C(C)N1C	0	0	25.9	0	0	0
O=C(NC(c1ccc(Cl)cc1)c1cc(Cl)c2cccnc2c1O)c1cccnc1 (stereo unspecified)	0	0	0	1.2µM	-101	?
Cc1cccc(C(=O)N[C@H](C(=O)OCC(=O)NC2CCS(=O)(=O)C2)C(C)C)c1 (stereo partly specified)	0	0	0	0	0	0
CNC(=O)CCc1nc(-c2ccc(C(C)(C)C)cc2)no1	0	?	41	0	0	0
